The values that follow come from PubChem BioAssay AID463173 (ICCB-Longwood Screening Facility, Harvard Medical School, 2010).

The campaign covered roughly 52,000 compounds. About 4,300 (8.3%) were called active. No stated cut-off is given here; in the data, active means survival mostly below about 52% (no sharp cut-off); inactive means mostly above about 56%. The full list was thinned out, with actives kept by preference.

For the experiment, the system named is DeltatarO mutant. As to the kind of experiment: S. aureus survival, RN4220 and DeltatarO strains – OD600, teichoic acid synthesis inhibitors, primary screen (AID 463173). To be noted: S. aureus RN4220 wild type/DeltatarO growth, OD600, 18 h, active compounds read low, screened at 18.75 µg/mL (by protocol).
As for `COc1ccc(Cn2c(CCC(=O)NCc3ccc(Cl)cc3)nc3cccnc32)cc1`, the survival was 112% (inactive).

Turning to `Cc1cccc(N2CCN(C(=O)C3CCN(c4ncnc5c4nc4n5CCCCC4)CC3)CC2C)c1` (stereo not drawn), the survival was 6% (active).

On to `Cc1nc2nc(SCC(=O)NC(C)c3ccccc3)nn2c(C)c1Cc1c(F)cccc1Cl` (stereo not drawn), for which the survival was 68% (inactive).

In the case of `COc1cc2cc(CN(Cc3ccc4c(c3)OCO4)C(=O)NCc3ccccc3)c(=O)[nH]c2cc1OC`, the survival is 102% (inactive).

For the molecule `O=c1n(Cc2ccc(F)cc2Cl)c2ccccc2c2nc(-c3ccccc3)nn12`, the survival was 125% (inactive).

Take `CCn1cc(CNC(=O)c2cc(-c3ccc(C)c(C)c3)nc3ccccc23)c(C)n1`: the survival was 123% (inactive).

As for `COc1ccccc1CNC(=O)CCc1c(C)nn(-c2ccc(N3CCOCC3)nn2)c1C`, the survival is 80% (inactive).

As for `COc1ccc(NC(=O)c2c(NC(=O)COc3ccc(Cl)cc3)sc3c2CCCCC3)cc1`, the survival is 135% (inactive).

Take `O=C(CSc1nc2ncccc2[nH]1)Nc1cc(F)ccc1F`: the survival is 86% (inactive).

With `COc1ccc(C(=O)Nc2ccc(C(=O)OCc3cc(=O)n4nc(C5CC5)sc4n3)cc2)cc1`, the survival is -1% (active).

Take `COc1ccc(NC(=O)CSc2nnc(-c3ccncc3)n2-c2ccccc2)cc1`: the survival is 77% (inactive).

As for `COc1ccc(-c2noc(CN(C)S(=O)(=O)c3c(C)cc(C)cc3C)n2)cc1OC`, the survival was 45% (inactive).

On to `O=C1c2cccc3cccc(c23)N1c1ccccc1`, for which the survival is 77% (inactive).

As for `Cc1ccc(S(=O)(=O)c2nnn3c2nc(NCCc2ccccc2)c2sccc23)cc1`, the survival was 65% (inactive).

For `CCOc1ccc(CCNS(=O)(=O)c2cc(Br)cc3c2N(C(C)=O)CC3)cc1OCC`, the survival is 103% (inactive).

`Cc1ccc(NC(=O)CSc2nc3ccccc3c3nc(CCn4cncc4C)nn23)c(C)c1`: the survival was 75% (inactive).

`CCOc1ccc(C(=O)NC2CCN(C(=O)NCc3ccccc3)CC2)cc1`: the survival is 84% (inactive).

As to `CC(=O)C1=C(OC(=O)C(C)C)c2ccccc2S(=O)(=O)N1Cc1ccccc1`, the survival was 104% (inactive).

For the molecule `Cc1nc2nc(C(F)(F)F)[nH]c2cc1Br`, the survival is 4% (active).

Take `Cc1nnc(SCc2ccc(Cl)cc2)c2cc3occc3n12`: the survival is 28% (active).

Consider `COc1ccc(OC(=O)c2cn(-c3cccc(OC)c3)c(=O)c3ccccc23)cc1`, for which the survival is 80% (inactive).

On to `Cc1cc(NC(=O)CCn2c(=O)c3cccn3c3cccnc32)ccc1Br`, for which the survival was 102% (inactive).

On to `CCOC(=O)c1cccc(NC(=O)CCS(=O)(=O)c2ccc3c(c2)CC(=O)N3C)c1`, for which the survival was 102% (inactive).
